Laboratory results published in PubChem BioAssay (NCATS).
“And” between values parts separate entries of the source, which are not always exact repeats. Equal entries are not always repeated. Unmarked numbers belong to inactive results. Results filed as inconclusive are left out. The source made the active and inactive calls. Unless noted, calls follow the shape of the dose curve; as a rule, active = well fitted curve in either direction with a large enough effect (not every such curve was filed as active); inconclusive = small, poorly fitted or top-dose-only effect, or another doubt; inactive = flat fitted curve, though single readings scatter.

Key:
[1] = AP1 Signaling Pathway (AID 357); settings: ME-180 AP-1-bla reporter, EGF-induced, beta-lactamase ratio, 5 h;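 also: ME-180 reporter cells stimulated with EGF at its EC50 level; % is scaled to controls: 0 for no effect and ±100 for the full control effect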
Outline: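 Titration-series screen for positive or negative modulators of EC50 EGF-induced signaling in ME-180 cells carrying an AP-1-driven beta-lactamase reporter. After 5 hours at 37 degrees Celsius, CCF4 460nm/530nm emission ratio gave %Activity; AC50 values derived.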

[2] = NFAT Signaling Pathway (AID 444); settings: Jurkat NFAT-bla M1, carbachol, beta-lactamase ratio, 5 h;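 also: carbachol stimulus at about its EC50 of 1 µM final; % is scaled to controls: 0 for no effect and ±100 for the full control effect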
Outline: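 Jurkat cells with NFAT-driven β-lactamase reporter and co-expressed M1 receptor, stimulated with carbachol (final 1 uM, ~EC50), compound titration, 5 h at 37 °C. CCF4 loaded 1 h at RT; 460/530 nm ratio gave %activity and AC50.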

[3] = Stat Signaling Pathway (AID 446); settings: ME-180 (cervical carcinoma) SIE beta-lactamase reporter, IL-6 stimulated, 5 h; series mostly up to 17.2 µM;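 also: ME-180 cervical cancer cells given 40 pM IL-6 alongside compound; SIE-controlled beta-lactamase reporter measured as 460/530 nm FRET emission ratio; % is scaled to controls: 0 for no effect and ±100 for the full control effect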
Outline: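 Emission at 460 and 530 nm (excitation 405 nm) reports SIE-controlled beta-lactamase in ME-180 cells. Cells received compound with 40 pM IL-6 for 5 hrs at 37 C; data scaled between 300 pM IL-6 and 125 nM JAK-inhibitor controls.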

[4] = molecular target: Mitogen-activated protein kinase 10 (Mus musculus) (UniProt Q61831); test: JNK3 AlphaScreen Assay (AID 530); settings: JNK3 lysate, c-Jun phosphorylation; series mostly up to 57.1 µM;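 also: kinase came from lysate of stimulated human HepG2 cells; signal reports phosphorylation of biotinylated GST-cJun 1-79 at Ser73 with 10 µM ATP; % is scaled to controls: 0 for no effect and ±100 for the full control effect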
Outline: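 HepG2 lysate (IL-1b/TNFa pre-activated) + biotin-GST-cJun 1-79 + anti-pSer73 cJun; cpd titration, 15 min RT; ATP 10 uM start; Tris pH 7.6, MgCl2, DTT, vanadate; beads in EDTA buffer; AlphaScreen.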

[5] = molecular target: Cytochrome P450 1A2 (Homo sapiens) (UniProt P05177); test: p450-cyp1a2 (AID 410; calls by dose curve; also: potency is read from the fitted curve at half-maximal effect;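 as to activity change, negative = inhibition: -100% = full effect of reference inhibitor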); settings: recombinant CYP1A2, luciferin-ME demethylation, luminescence; series mostly up to 57 µM
Outline: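 20nM CYP1A2, 100uM Luciferin-ME (=Km), 100mM KPO4; cpd 10 min RT; +NADPH regen, 60 min RT; stop/detect 20 min; luminescence. Normalized to furafylline 57 uM = full inhibition.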

[6] = molecular target: Glucocorticoid receptor (Homo sapiens) (UniProt P04150); test: GR-GFP Redistribution (AID 450;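 active = compounds whose dose series gives a full or clear partial fitted curve of increased nuclear translocation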; also: potency is read from the fitted curve at half-maximal effect); settings: U2OS GR-GFP nuclear translocation, laser cytometry, 2 h
[7] = molecular target: Glucocorticoid receptor (Homo sapiens) (UniProt P04150); test: GR-EFC Redistribution (AID 451; calls by dose curve; also: potency is read from the fitted curve at half-maximal effect); settings: CHO-K1 GR-EFC translocation, beta-gal luminescence, 2 h
Outline: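 CHO-K1 cells expressing nuclear EA and GR-ED fragments of b-gal; compounds titrated up to 46 uM final, 2 h at 37 C. GR nuclear translocation read as complemented b-gal luminescence after 1 h RT detection.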

[8] = Cell Viability - BJ (AID 421; calls by dose curve;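 also: potency is read from the fitted curve at half-maximal effect; cells exposed to compound for 40 hours at 37 °C before readout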); settings: BJ fibroblast viability, qHTS
Outline: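 Cytotoxicity in human BJ foreskin fibroblasts is scored as loss of cellular ATP after a 40-hour exposure, measured by luciferase luminescence. Controls are DMSO and 100 uM tamoxifen.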

[9] = Cell Viability - Jurkat (AID 426;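 active = dose-dependent loss of cell ATP signal giving a full or clear fitted curve, ranked by lower potency value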;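 also: potency is read from the fitted curve at half-maximal effect; cells exposed to compound for 40 hours at 37 °C before ATP read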); settings: qHTS
Outline: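 Luminescent ATP read-out (CellTiter-Glo, 20 min at room temperature) after 40 hr compound exposure at 37 °C of Jurkat E6-1 cells, 5000/well. Decreased ATP taken as cytotoxicity; AC50 from standard Hill equation.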

[10] = Cell Viability - Hek293 (AID 427;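 active = compounds whose dose-response curve shows a full or clear partial loss of cell viability, called from curve shape rather than a numeric limit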;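 also: potency is read from the fitted curve at half-maximal effect; cells exposed to compound for 40 hours at 37 °C before reading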); settings: qHTS
Outline: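 qHTS, human embryonic kidney (adenovirus-transformed) cells; 40 hr cpd, 37 °C; CellTiter-Glo ATP luminescence. Norm: DMSO = 0, 100 uM tamoxifen = 100% inhibition. Hill-fit AC50.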

[11] = Cell Viability - HepG2 (AID 433; calls by dose curve;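 also: potency is read from the fitted curve at half-maximal effect; potency for ATP loss meaning cytotoxicity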); settings: qHTS
Outline: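 Cytotoxicity is scored as loss of intracellular ATP in HepG2 cells exposed to compounds for 40 h. Concentration-response curves, normalized to DMSO and 100 uM tamoxifen, give AC50 values.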

[12] = Cell Viability - MRC5 (AID 434; calls by dose curve;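 also: potency is read from the fitted curve at half-maximal effect; cells exposed to compound for 40 hours at 37 °C; potency reflects cytotoxicity seen as loss of intracellular ATP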); settings: MRC5 lung fibroblast viability, qHTS
Outline: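 ATP luminescence read-out (CellTiter-Glo, 20 min RT) after 40 hr, 37 °C compound exposure of 1500 MRC5 cells/well. Data normalized to DMSO (basal) and 100 uM tamoxifen (100% inhibition); AC50 from standard Hill equation.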

[13] = Cell Viability - SK-N-SH (AID 435; calls by dose curve; also: potency is read from the fitted curve at half-maximal effect); settings: SK-N-SH neuroblastoma cell viability qHTS
Outline: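 Cells seeded at 1500 per well and incubated 5 hr at 37 °C. Compound added, then 40 hr at 37 °C. CellTiter-Glo added, 20 min at room temperature, luminescence read.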

[14] = Cell Viability - N2a (AID 540; active = well fitted curve in the direction sought with a large enough effect; an effect the other way counts as inactive or inconclusive;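 also: plate controls were DMSO alone for no effect and tamoxifen control for full effect; nearly all actives have a fitted effect of over 45% in size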); settings: N2a mouse neuroblastoma cell viability; series mostly up to 92.2 µM
Outline: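 N2a mouse neuroblastoma, 1500 cells/well, 5 hr settle; compound 40 hr, 37 °C; CellTiter-Glo 20 min RT; luminescence; Hill-fit AC50.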

[15] = Cell Viability - NIH 3T3 (AID 541; active = well fitted curve in the direction sought with a large enough effect; an effect the other way counts as inactive or inconclusive;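 also: plate controls were DMSO alone for no effect and tamoxifen positive control for full effect; nearly all actives have a fitted effect of over 25% in size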); settings: NIH 3T3 cell viability, qHTS; series mostly up to 92.2 µM
Outline: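 qHTS format; 40 hr compound exposure, 37 °C; CellTiter-Glo luminescence (cellular ATP) read-out after 20 min at RT. Decrease in ATP = cytotoxicity; AC50 from standard Hill fit.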

[16] = Cell Viability - HUV-EC-C (AID 542; active = well fitted curve in the direction sought with a large enough effect; an effect the other way counts as inactive or inconclusive; also: % is scaled to controls: 0 for no effect and ±100 for the full control effect; nearly all actives have a fitted effect of over 35% in size); settings: HUV-EC-C endothelial cell viability, qHTS; series mostly up to 92.2 µM
Outline: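 Luminescent ATP read-out (CellTiter-Glo, 20 min room temperature) after 40 hr compound treatment of HUV-EC-C cells at 37 °C. Concentration-response data fitted with the standard Hill equation to give AC50; tamoxifen and doxorubicin served as positive controls.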

[17] = Cell Viability - H-4-II-E (AID 543; active = well fitted curve in the direction sought with a large enough effect; an effect the other way counts as inactive or inconclusive; also: % is scaled to controls: 0 for no effect and ±100 for the full control effect; nearly all actives have a fitted effect of over 35% in size); settings: H-4-II-E rat hepatoma viability; series mostly up to 92.2 µM
Outline: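 qHTS, rat hepatoma H-4-II-E, 1500 cells/well; 40 hr compound exposure, 37 °C; CellTiter-Glo ATP luminescence after 20 min RT; AC50 by standard Hill fit.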

[18] = Cell Viability - SH-SY5Y (AID 544; active = well fitted curve in the direction sought with a large enough effect; an effect the other way counts as inactive or inconclusive;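 also: 0% = DMSO alone and -100% = 100 µM tamoxifen; nearly all actives have a fitted effect of over 55% in size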); settings: SH-SY5Y neuroblastoma cell viability; series mostly up to 92.2 µM
Outline: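 SH-SY5Y, 1500 cells/well, 5 hr pre-incubation 37 °C; cpd 40 hr 37 °C; CellTiter-Glo 20 min RT; luminescence (ATP) read. qHTS concentration-response, Hill fit → AC50. Tamoxifen, doxorubicin as positive controls.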

[19] = Cell Viability - Renal Proximal Tubule (AID 545; active = well fitted curve in the direction sought with a large enough effect; an effect the other way counts as inactive or inconclusive;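 also: 0% = DMSO only and -100% = 100 µM tamoxifen; nearly all actives have a fitted effect of over 40% in size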); settings: renal proximal tubule cells viability, primary cells of rat origin; series mostly up to 91.7 µM
Outline: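 Cytotoxicity is scored as a concentration-dependent drop in cellular ATP in primary rat renal proximal tubule cells exposed for 40 hr. AC50 derives from Hill modelling.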

Cytochrome P450 1A2 (Homo sapiens), sequence (P05177 whole entry, looked up): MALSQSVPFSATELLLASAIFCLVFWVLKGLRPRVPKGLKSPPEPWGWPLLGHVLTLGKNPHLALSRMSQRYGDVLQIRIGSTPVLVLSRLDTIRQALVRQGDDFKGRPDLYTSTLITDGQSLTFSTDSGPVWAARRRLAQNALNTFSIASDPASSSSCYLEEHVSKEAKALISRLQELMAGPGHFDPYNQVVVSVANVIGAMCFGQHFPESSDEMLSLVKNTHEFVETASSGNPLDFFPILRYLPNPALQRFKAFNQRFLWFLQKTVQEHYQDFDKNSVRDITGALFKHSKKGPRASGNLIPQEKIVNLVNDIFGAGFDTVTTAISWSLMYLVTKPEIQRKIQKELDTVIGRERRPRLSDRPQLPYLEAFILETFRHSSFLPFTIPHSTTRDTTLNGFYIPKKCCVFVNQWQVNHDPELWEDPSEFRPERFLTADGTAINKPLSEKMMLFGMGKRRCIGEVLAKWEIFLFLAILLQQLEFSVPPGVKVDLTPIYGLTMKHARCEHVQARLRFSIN
Glucocorticoid receptor (Homo sapiens), sequence (P04150 whole entry, looked up, the tested form may be a part): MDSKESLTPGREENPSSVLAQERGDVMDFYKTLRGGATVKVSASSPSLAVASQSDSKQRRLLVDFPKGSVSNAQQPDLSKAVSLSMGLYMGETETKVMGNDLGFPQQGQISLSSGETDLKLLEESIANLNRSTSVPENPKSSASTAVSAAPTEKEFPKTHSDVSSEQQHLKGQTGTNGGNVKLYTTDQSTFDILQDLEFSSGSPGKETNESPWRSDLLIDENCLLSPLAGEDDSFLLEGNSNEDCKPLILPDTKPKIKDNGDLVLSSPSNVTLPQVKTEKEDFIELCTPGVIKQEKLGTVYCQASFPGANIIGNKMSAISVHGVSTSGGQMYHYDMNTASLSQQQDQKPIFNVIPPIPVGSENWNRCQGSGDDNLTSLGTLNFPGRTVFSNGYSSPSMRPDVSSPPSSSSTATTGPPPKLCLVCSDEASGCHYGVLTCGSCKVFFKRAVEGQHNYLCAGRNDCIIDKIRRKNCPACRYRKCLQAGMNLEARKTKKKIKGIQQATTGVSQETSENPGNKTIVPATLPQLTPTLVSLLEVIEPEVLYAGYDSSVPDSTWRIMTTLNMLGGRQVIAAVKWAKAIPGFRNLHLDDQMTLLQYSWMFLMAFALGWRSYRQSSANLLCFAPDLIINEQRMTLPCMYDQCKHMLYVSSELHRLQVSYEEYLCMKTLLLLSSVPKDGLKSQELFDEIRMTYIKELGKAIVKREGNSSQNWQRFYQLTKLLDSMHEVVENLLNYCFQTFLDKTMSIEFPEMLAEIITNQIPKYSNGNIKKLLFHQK

Structure (SMILES): Cc1[nH]c(=O)c(C#N)cc1-c1ccncc1
- activity change, negative = inhibition ([1]; at 17.2 µM (top of the series)): 8.13%
- activity change, negative = inhibition ([1]; at 38 µM (top of the series)): -0.284%
- activity change, negative = inhibition ([2]; at 17.2 µM (top of the series)): -20.1%
- activity change, negative = inhibition ([2]; at 38 µM (top of the series)): -0.614%
- outcome [3]: inactive
- outcome [4]: inactive

Structure (SMILES): Clc1cccc(Cl)c1NC1=NCCN1
- activity change, negative = inhibition ([1]; at 17.2 µM (top of the series)): -0.203%
- activity change, negative = inhibition ([1]; at 38 µM (top of the series)): 4.79%
- Potency [5]: inactive
- activity change, negative = inhibition ([2]; at 17.2 µM (top of the series)): -11.5%
- activity change, negative = inhibition ([2]; at 38 µM (top of the series)): -5.97%
- outcome [3]: inactive
- Potency [6]: > 46 µM and > 20.6 µM
- Potency [7]: > 46 µM and > 20.6 µM
- outcome [4]: inactive

Structure (SMILES): Nc1ccc(S(=O)(=O)Nc2ccnn2-c2ccccc2)cc1
- activity change, negative = inhibition ([1]; at 17.2 µM (top of the series)): 1.79%
- activity change, negative = inhibition ([1]; at 38 µM (top of the series)): 4.55%
- Potency [5]: inactive
- activity change, negative = inhibition ([2]; at 17.2 µM (top of the series)): -4.12%
- activity change, negative = inhibition ([2]; at 38 µM (top of the series)): 1.19%
- outcome [3]: inactive
- Potency [6]: > 46 µM and > 20.6 µM
- Potency [7]: > 46 µM and > 20.6 µM
- outcome [4]: inactive

Structure (SMILES): O=c1[nH]cnc2[nH]ncc12
- activity change, negative = inhibition ([1]; at 38 µM (top of the series)): 2.34%
- Potency [5]: inactive
- Potency [8]: > 92 µM
- Potency [9]: > 92 µM
- Potency [10]: > 92 µM
- Potency [11]: > 92 µM
- Potency [12]: > 92 µM
- Potency [13]: > 92 µM
- activity change, negative = inhibition ([2]; at 38 µM (top of the series)): 5.26%
- outcome [3]: inactive
- Potency [6]: > 46 µM
- Potency [7]: > 46 µM
- outcome [4]: inactive
- outcome [14]: inactive
- Potency [15]: inactive
- outcome [16]: inactive
- Potency [17]: inactive
- outcome [18]: inactive
- outcome [19]: inactive

Structure (SMILES): NS(=O)(=O)c1cc2c(cc1Cl)NC=NS2(=O)=O
- activity change, negative = inhibition ([1]; at 17.2 µM (top of the series)): 10.4% and 2.47%
- activity change, negative = inhibition ([1]; at 38 µM (top of the series)): -2.75%
- Potency [8]: > 92 µM
- Potency [9]: > 92 µM
- Potency [10]: > 92 µM
- Potency [11]: > 92 µM
- Potency [12]: > 92 µM
- Potency [13]: > 92 µM
- activity change, negative = inhibition ([2]; at 17.2 µM (top of the series)): -2.56% and 9.37%
- activity change, negative = inhibition ([2]; at 38 µM (top of the series)): 8.02%
- outcome [3]: inactive
- outcome [4]: inactive
- outcome [14]: inactive
- Potency [15]: inactive
- outcome [16]: inactive
- Potency [17]: inactive
- outcome [18]: inactive
- outcome [19]: inactive

Structure (SMILES): Cc1cnc(NC(=O)C2=C(O)c3ccccc3S(=O)(=O)N2C)s1
- activity change, negative = inhibition ([1]; at 17.2 µM (top of the series)): -12.9%
- activity change, negative = inhibition ([1]; at 38 µM (top of the series)): 1.25%
- activity change, negative = inhibition ([2]; at 17.2 µM (top of the series)): -9.71%
- activity change, negative = inhibition ([2]; at 38 µM (top of the series)): 11.3%
- outcome [3]: inactive
- Potency [6]: > 46 µM and > 20.6 µM
- Potency [7]: > 46 µM
- outcome [4]: inactive

Structure (SMILES): NC(N)=NC(=O)c1nc(Cl)c(N)nc1N
- activity change, negative = inhibition ([1]; at 17.2 µM (top of the series)): 2.66% and -5.39%
- activity change, negative = inhibition ([1]; at 38 µM (top of the series)): -2.62%
- Potency [5]: 12.6 µM (active) and 6.31 µM (active)
- Potency [8]: > 92 µM
- Potency [9]: > 92 µM
- Potency [10]: > 92 µM
- Potency [11]: > 92 µM
- Potency [12]: > 92 µM
- Potency [13]: > 92 µM
- activity change, negative = inhibition ([2]; at 17.2 µM (top of the series)): 8.59% and -17.4%
- activity change, negative = inhibition ([2]; at 38 µM (top of the series)): -2.5%
- outcome [3]: inactive
- Potency [6]: > 46 µM and > 20.6 µM
- Potency [7]: > 46 µM and > 20.6 µM
- outcome [4]: inactive
- outcome [14]: inactive
- Potency [15]: inactive
- outcome [16]: inactive
- outcome [19]: inactive
